Screening results from PubChem.
This excerpt belongs to a sample that is enriched for hits.
Pf apPOL inh – Pf-apPOL DNA polymerase inhibition | Recombinant Pf-apPOL, molecular beacon fluorescence, 1.5 h | inhibition, % at 10 µM | 0.25% of 210,000 active | AID 1794808
mHTT CaM bind – disrupts binding of mutant huntingtin to calmodulin. AID 1671202. inhibition, % at 15 µM. 3.6% of 190,000 active. AlphaScreen His-mHTT/GST-CaM binding, luminescence
Each line names hits and unclear results; the compound was inactive in the other large screens. Rule as the data show it: active = inhibition above about 50%; inactive = the rest.

O=C(CN1CCC(c2nc(-c3cccc(F)c3)no2)CC1)Nc1ccc(F)cc1	none
CC(C)n1c(CC2CCN(C(=O)c3ccc(Cl)s3)C2)nc2cccnc21 (stereo unspecified)	none
COc1cc([N+](=O)[O-])ccc1-c1ccc(C(=O)Nc2ccc(Br)cn2)o1	none
Cn1nc(-c2nc(Cc3ccccc3)no2)c2c1CCN(C(=O)NC1CCCC1)C2	none
Cc1ccc(N2CCC(NC(=O)Nc3ccccc3)C2=O)cc1 (stereo unspecified)	none
O=C1c2ccccc2-c2c1cccc2C(=O)N1CCN(c2ccc(Cl)cc2)CC1	mHTT CaM bind 100.0
COc1ccc(NC(=O)CN2CCC3(CC2)N=C(c2ccccc2)C(=O)N3)cc1Cl	none
COc1cc(CNc2ccc3c(c2)CCC3)c([N+](=O)[O-])cc1OC	mHTT CaM bind 71
O=C(Nc1ccc(Br)cc1F)N1CC2CCCN2c2ccccc21 (stereo unspecified)	none
CN1C(=C(O)c2ccccc2)C(=O)c2ccccc2S1(=O)=O	none
COc1cc(C(=O)N2CCC(n3cnc4ccccc43)CC2)ccc1C	none
O=C1OC(c2ccccc2Cl)=N/C1=C\C=C\c1ccccc1	mHTT CaM bind 53.0
Cc1ccc(CNC(=O)c2c(C)sc3ncnc(N4CCCCC4)c23)cc1	none
COc1cc(C2C(C#N)=C(N)N(c3cccc([N+](=O)[O-])c3)C3=C2C(=O)CCC3)cc(OC)c1OC (stereo unspecified)	Pf apPOL inh 85
COc1ccccc1C1CC(c2cccc(F)c2)=NN1C(=O)CN1CCOCC1 (stereo unspecified)	mHTT CaM bind 65.7
O=C(NCc1cccs1)c1cn(-c2ccccc2Cl)nn1	none
CC12CC3(C)CC(C)(C1)CC(C(=O)Nc1ccc(C45CC6CC(CC(C6)C4)C5)cc1)(C2)C3	none
O=C1CSC(=O)N1CC(O)COc1ccc(OCC(O)CN2C(=O)CSC2=O)cc1 (stereo unspecified)	Pf apPOL inh 70
O=C(c1csc(-c2ccncc2)n1)N1CCC(N2CCCCC2)CC1	none
COc1ccc(N2CC(c3nnc(NC(=O)Cc4cccc(F)c4)o3)CC2=O)cc1 (stereo unspecified)	none
CC(C)n1c(=O)c(NCC2CCCCC2)nc2ccncc21	none
O=C(CSc1ccccn1)c1ccc2c(c1)OCO2	none
COc1cc(/C=C2\C(=O)NN(c3ccccc3)C2=O)ccc1OCC#N	none
O=C1NC(=Nc2ccccc2Cl)S/C1=C/c1cccc([N+](=O)[O-])c1	mHTT CaM bind 88.0
COc1ccccc1CN1COc2ccc3c(c2C1)OC(=Cc1ccco1)C3=O	none
O=C(Cc1ccc(Cl)cc1)Nc1ncc([N+](=O)[O-])s1	mHTT CaM bind 98
Cc1ccc(S(=O)(=O)N(CC(=O)Nc2ccccc2F)c2ccccc2C)cc1	mHTT CaM bind 82.3
O=S(=O)(Nc1ccc(F)cc1)c1cccn2cnnc12	Pf apPOL inh 62
O=C(Cc1c[nH]c2ccccc12)N1CCc2c(nc3cc[nH]n3c2=O)C1	none
Cc1cccc(-n2nc3c(c2NC(=O)/C=C/c2ccco2)CSC3)c1C	mHTT CaM bind 95
CN(CC(=O)Nc1cccc(Cl)c1)S(=O)(=O)c1cccs1	none
Fc1ccc(-c2nc3ccccc3[nH]2)cc1	none
CS(=O)(=O)N(CC(=O)Nc1ccc(F)c(Cl)c1)c1ccccc1F	none
Oc1ccc(-c2[nH]ncc2-c2ccc(F)cc2)c(O)c1	none
COc1ccc(-c2cc3ccccn3c2)c(OC)c1	mHTT CaM bind 75
COCCN1C(=O)Cc2ccccc2C1C(=O)N1CCN(c2cccc(Cl)c2)CC1 (stereo unspecified)	mHTT CaM bind 67.1
Cc1cccn2c(=O)c3cc(C(=O)Nc4ccccc4F)sc3nc12	none
COc1ccccc1N=c1oc2ccc([N+](=O)[O-])cc2cc1C(=O)Nc1nccs1	none
COc1ccc(C)c2c1NC(c1ccc(Br)cc1)C1CC=CC21 (stereo unspecified)	mHTT CaM bind 72.0
COc1cc([N+](=O)[O-])ccc1N1C(=O)C2C3C=CC(C3=C(C)C)C2C1=O (stereo unspecified)	none
Cc1ccc2c(NC(=O)c3ccnn3C(C)C)cccc2n1	none
COCc1cc(C(C)(C)C)c(O)c(O)c1C(C)(C)C	mHTT CaM bind 62
N#Cc1ccc(S(=O)(=O)N2CCC(c3noc(-c4ccc(F)cc4)n3)CC2)cc1	none
COc1ccc2c(c1)N1CCN(c3ccc(C)cc3)CC1C(C(=O)NC1CC1)C2 (stereo unspecified)	mHTT CaM bind 65
COc1cccc(NC(=O)CN(C)S(=O)(=O)c2ccc3[nH]c4c(c3c2)CCCC4)c1	none
CCOC(=O)CCC(=O)Nc1ccc(CC(=O)NC)cc1	none
O=C(c1cc2cn(C3CCCC3)cc2s1)N1CCN(C2CCCCC2)CC1	mHTT CaM bind 73
CC(C)NC(=O)c1cc2cn(C3CCCC3)cc2s1	none
C=C1CCN([C@@H](CC(C)C)C(=O)NCc2ccc(Cl)cc2)S(=O)(=O)c2ccccc21	mHTT CaM bind 70
Cc1ccc2oc(-c3ccc(Cl)c(NC(=O)c4cccs4)c3)nc2c1	none
COc1ccc(Cc2nnc(SCC(=O)Nc3cc(F)ccc3C)o2)cc1	none
O=C(NC1CCCC1)c1cn(-c2ccccc2Cl)nn1	none
CC1(C)C(C=C(Cl)Cl)C1C(=O)Nc1ccccc1[N+](=O)[O-] (stereo unspecified)	mHTT CaM bind 56
Cc1ccc(C(=O)NC2CCN(c3ccccc3C(=O)N3CCCC3)CC2)cc1	none
